# Rows were chosen to be rich in hits. Some 2.9% of all compounds tested hit in one or more screens of this group.
# HGIII-sPLA2 inh = human group III sPLA2 inhibitors, primary screen, biochemical, QFRET, BODIPY PC-A2 liposome substrate; 370,000 compounds, 0.56% hits; Group 3 secretory phospholipase A2 (Homo sapiens), Q9NZ20; inhibition, % at 12.2 µM; QFRET BODIPY PC-A2 liposome hydrolysis, fluorescence; AID 743126, 2013;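 active = inhibition above mean plus 3 SD of compounds lying within the high and low control bounds, cut at about 19% in these data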
# Myeloid diff MLP = induction of myeloid progenitor differentiation, primary screen, cell-based, flow cytometry, MLPCN library; ER-HoxA9 myeloid progenitors, lysozyme-GFP differentiation; 360,000 compounds, 1% hits; calls only at 10 µM;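 active = normalized GFP-positive differentiation at or above the plate's own cutoff, the solvent-only control mean plus 3 SD; inconclusive = no clear call, values can overlap the other calls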;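 note: cells exposed to compound for four days before flow analysis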
# DAGLB inhibitor = DAGLB lipase inhibitors, primary screen, biochemical, fluorescence, HTS | Diacylglycerol lipase-beta (Homo sapiens), Q8NCG7 | AID 504411, 2011 | 340,000 compounds, 0.059% hits | HEK293T DAGLB membrane lysate, EnzChek fluorogenic substrate | inhibition, % at 5.17 µM; in the data active = inhibition above about 34%
# ABHD5-PLIN5 inh = ABHD5-PLIN5 interaction inhibitors, primary screen, cell lysate, split luciferase complementation, luminescence | Perilipin-5 (Homo sapiens) + 1-acylglycerol-3-phosphate O-acyltransferase ABHD5 (Homo … | Split G. princeps luciferase complementation, 4 h | inhibition, % at 4 µM | 360,000 compounds, 0.78% hits | AID 602281, 2012;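 active = inhibition above the mean inhibition across every tested compound plus 3 SD, cut at about 22% in these data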
# H9c2 protect = cardioprotection against H2O2-induced cell death, primary screen, uHTS, H9c2 cells, ATPLite luminescence; H9c2 cardiomyocytes, H2O2 injury protection, 2 h; protection from H2O2 cell death, % at 20 µM; 360,000 compounds, 0.63% hits;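 active = compounds giving at least 50% protection of heart cells from peroxide-induced death in the single-dose screen, raw or plate-pattern-corrected value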
# Rtt109 Vps75 = inhibitors of C. albicans Rtt109/Vps75 HAT, primary screen, biochemical, ThioGlo CoA-SH fluorescence, plate reader; inhibition, % at 34.9 µM; Histone acetyltransferase RTT109 (Candida albicans (strain SC5314 / ATCC MYA-2876)), …; 330,000 compounds, 0.16% hits; AID 540336, 2011; purified Rtt109/Vps75, 4 h;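 active = inhibition of at least 50% in every replicate; inconclusive = best replicate reaches 50% inhibition but some replicates fall short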
# Target sequence (Q5AAJ8 whole entry, looked up): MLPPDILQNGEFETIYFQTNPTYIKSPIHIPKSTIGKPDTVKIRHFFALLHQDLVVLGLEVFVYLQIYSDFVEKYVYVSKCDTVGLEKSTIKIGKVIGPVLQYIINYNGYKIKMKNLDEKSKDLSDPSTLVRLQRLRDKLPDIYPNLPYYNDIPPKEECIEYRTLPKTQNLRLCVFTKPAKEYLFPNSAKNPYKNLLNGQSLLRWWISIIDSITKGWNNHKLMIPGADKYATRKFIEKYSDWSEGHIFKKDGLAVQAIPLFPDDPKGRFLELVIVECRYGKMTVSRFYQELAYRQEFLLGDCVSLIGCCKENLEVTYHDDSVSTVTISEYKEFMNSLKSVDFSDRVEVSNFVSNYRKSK
# Myeloid diff CP1 = inducers of myeloid progenitor differentiation, confirmation, cell-based, GFP/Mac1 flow cytometry, cherry pick 01 | shares compounds with Myeloid diff MLP | ER-HoxA9 myeloid progenitors, GFP/Mac1 double-positive flow | calls only | 2,300 compounds, 2% hits | AID 651706, 2012;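 active = share of green or green-and-red cells above 9 and 9% in run 1 or 4 and 3% in run 2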
# GFP autofluor = flagged as fluorescent in myeloid differentiation counter-screen. shares compounds with Myeloid diff MLP. ER-HoxA9 myeloid progenitors, no estrogen, GFP autofluorescence flow cytometry; vehicle wells 0%, positive control 100%. fluorescence response, % (no concentration beside the values). 2,300 compounds, 7.4% hits. AID 651707;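 active = over 5% cells positive for green fluorescent reporter, or over 2% positive for both it and APC stain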
# Numbers stand for hits; i = inactive; ? = inconclusive; nt = not tested or not shown; + = active, no number; ! = not active in a repeat.
SMILES,HGIII-sPLA2 inh,Myeloid diff MLP,DAGLB inhibitor,ABHD5-PLIN5 inh,H9c2 protect,Rtt109 Vps75,Myeloid diff CP1,GFP autofluor
Cn1c(SCc2nc3ccccc3[nH]2)nnc1-c1ccccn1,i,i,i,i,i,i,nt,nt
O=S(=O)(c1ccc2c(c1)OCCO2)N1CCN(c2nc3ccccc3s2)CC1,i,i,i,i,i,i,i,i
COc1ccc(/C=C/c2cccc[n+]2C)c(O)c1,i,i,i,i,i,i,+,i
N#CCC(=O)Nc1ccc(C(=O)NCCC(c2ccccc2)c2ccccc2)cc1,i,+,i,i,i,i,i,i
Cc1cccc(NC(=O)NNC(=O)c2ccc3ccccc3c2)c1,i,i,i,i,i,i,nt,nt
O=C(CCn1ccnc1)Nc1nc2ccccc2[nH]1,i,i,i,i,i,i,nt,nt
N#Cc1c(N)nc(SC2CCCCC2=O)c(C#N)c1-c1ccco1 (stereo unspecified),i,i,i,i,i,i,i,i
O=C(CCCc1ccccc1)Nc1ccnn1C1CCN(Cc2ccc(CO)o2)CC1,i,i,i,i,i,i,nt,nt
CCOc1cc(C(=O)N(CC)CC(=O)Nc2ccc3c(c2)OCCO3)ccc1OC,i,i,i,i,i,i,nt,nt
COC(=O)c1cccc(C#CC(NP(=O)(c2ccccc2)c2ccccc2)c2ccccc2)c1 (stereo unspecified),i,i,i,i,i,i,i,i
CCCCn1c(S(=O)(=O)O)nc2ccccc21,i,i,i,i,i,i,nt,nt
CCCS(=O)(=O)N1CCN(C(=O)COc2ccccc2)CC1,i,i,i,i,i,i,nt,nt
CN(Cc1ccon1)C(=O)CC1C(=O)NCCN1Cc1ccc(Cl)c(F)c1 (stereo unspecified),i,i,i,i,i,i,nt,nt
Cc1ccc(S(=O)(=O)N(C)C)cc1NC(=O)C1CCCC1,i,i,i,i,i,i,nt,nt
N=C(N)SCc1nc2ccccc2c(=O)n1-c1ccccc1,i,+!,i,i,i,i,i,i
CC(=O)Nc1ccc(CC(=O)O)cc1,i,i,i,i,i,i,nt,nt
OCCCNc1cc(-c2ccnc(Nc3cccc(Cl)c3)n2)ccn1,i,i,i,i,i,i,i,i
CCN(CC)C(=O)[C@H]1C[C@H](CC(=O)NC(C)(C)C)C(=O)N2CCc3c([nH]c4cc(-c5ccco5)ccc34)[C@]12C,i,+,i,i,i,i,i,i
C[C@@H]1CCCN1c1ccc2c(c1)OCCCN(C1CC1)S2(=O)=O,i,nt,nt,nt,nt,nt,nt,nt
COCCn1ccc2c(OCC(=O)Nc3cc(OC)ccc3OC)cccc2c1=O,i,+,i,i,i,i,i,i
CNc1ccc(C(O)(C(F)(F)F)C(F)(F)F)cc1C(O)(C(F)(F)F)C(F)(F)F,i,+,i,i,i,i,i,i
O=C(NCCCCc1ccccc1)C12CN(Cc3ccccc3)CC1C(c1ccc([N+](=O)[O-])cc1)=NO2 (stereo unspecified),i,+,i,i,i,i,i,i
COC(=O)CNC(=O)c1cn(CC(C)C)c(=O)c2cc(OC)c(OC)cc12,i,i,i,i,i,i,nt,nt
COc1ccc(C2CC(C(F)(F)F)n3nc(C(=O)O)c(Cl)c3N2)cc1OC (stereo unspecified),i,i,i,i,i,i,i,i
Cc1cccc(CNc2ncnc3ccc(-c4cccnc4)cc23)c1,i,+,i,i,i,i,i,i
SMILES,HGIII-sPLA2 inh,Myeloid diff MLP,DAGLB inhibitor,ABHD5-PLIN5 inh,H9c2 protect,Rtt109 Vps75,Myeloid diff CP1,GFP autofluor
CN(CC(=O)O)S(=O)(=O)/C=C/c1ccccc1,i,i,i,i,i,i,nt,nt
CCOC(=O)c1c(NC(=O)C(C)Sc2cccc[n+]2[O-])sc2c1CCN(Cc1ccccc1)C2 (stereo unspecified),nt,+,i,i,i,i,i,i
COc1cccc(NC(=O)Nc2cccc(C(=O)O)c2)c1,i,nt,i,i,i,i,nt,nt
Cc1ccc(S(=O)(=O)N2C[C@H]3C(=O)C[C@@H](c4ccccc4)N(S(=O)(=O)c4ccc(Br)cc4)[C@H]3C[C@H]2c2ccccc2)cc1,i,+,nt,i,i,nt,i,i
CC1(C)CC(=O)C/C(=N/NC(=O)c2ccc(-c3ccccc3)cc2)C1,i,+,i,i,i,i,i,5.2
OC[C@@H]1CN(Cc2ccccc2)C[C@H](n2ccc3c(N4CCCC4)ncnc32)O1,i,i,nt,i,i,nt,nt,nt
CC(=O)c1cccc(NC(=O)CCc2nnc3ccc(NCc4ccco4)nn23)c1,i,?,i,i,i,i,nt,nt
CC(=O)NC(c1ccccc1)c1nc(-c2cccc(C(=O)O)c2)cs1 (stereo unspecified),i,i,nt,i,i,nt,nt,nt
O=C(Nc1ccccc1[N+](=O)[O-])c1nc[nH]c1C(=O)NCCO,i,+,i,i,i,i,i,i
CCCCC(=O)OCC(=O)c1cc(C)n(-c2c(C)n(C)n(-c3ccccc3)c2=O)c1C,i,i,i,i,i,i,i,i
CCOc1cccc(=O)c2c(C)oc(C)c12,i,i,i,i,i,i,i,i
O=C(NCCN1CCOCC1)c1ccccc1Cl,i,i,i,i,i,i,nt,nt
CCN(CC)S(=O)(=O)c1cc(NC(=O)C2CCN(c3ncnc4sc(C)c(C)c34)CC2)ccc1Cl,i,+,i,i,i,i,i,i
Cc1cccn2c(=O)c3cc(C(=O)NCCN4CCOCC4)c(=N)n(CCN4CCOCC4)c3nc12,i,nt,i,i,i,nt,nt,nt
O=C(NNS(=O)(=O)c1ccccc1[N+](=O)[O-])c1cc2ccccc2cc1O,i,i,i,i,i,i,nt,nt
Cc1ccccc1/C=N/n1c(-c2ccccn2)n[nH]c1=S,i,i,i,i,i,i,nt,nt
Cc1cscc1NC(=O)/C=C/C(=O)O,i,i,nt,i,i,i,nt,nt

# Screening results deposited in PubChem by several laboratories.
